Bioassay records deposited in PubChem by The Scripps Research Institute Molecular Screening Center.
GPR151 activ = human GPR151 activation | activation, % at 11.2 µM | PathHunter beta-arrestin GPR151 cells, luminescence | Q8TDV0 | AID 1508602 | actives 1% (n = 650,000); in the data active = activation above about 4.9%
Target sequence (Q8TDV0 whole entry, looked up): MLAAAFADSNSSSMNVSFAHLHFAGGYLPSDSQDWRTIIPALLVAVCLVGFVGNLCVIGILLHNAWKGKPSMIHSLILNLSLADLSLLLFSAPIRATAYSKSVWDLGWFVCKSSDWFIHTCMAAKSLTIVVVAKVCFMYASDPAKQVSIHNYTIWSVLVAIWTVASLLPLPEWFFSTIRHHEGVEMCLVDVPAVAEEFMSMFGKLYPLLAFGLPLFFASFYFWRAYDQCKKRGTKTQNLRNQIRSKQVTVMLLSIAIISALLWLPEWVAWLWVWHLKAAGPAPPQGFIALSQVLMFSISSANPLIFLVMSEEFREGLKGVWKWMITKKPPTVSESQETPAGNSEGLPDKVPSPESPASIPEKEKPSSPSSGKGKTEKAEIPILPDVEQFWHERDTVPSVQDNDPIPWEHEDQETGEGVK
TEAD-YAP block = TEAD-YAP interaction inhibition; actives 1.4% (n = 640,000); AID 1259422; HEK-TIYL cells, TEAD-Gal4/YAP UAS-luciferase luminescence; inhibition, % at 9.12 µM; in the data active = inhibition above about 32%
MITF primary = inhibitors of human MITF | O75030 | AID 1259374 | AlphaScreen MITF homodimerization, bead proximity signal | inhibition, % at 2.6 µM | actives 0.91% (n = 650,000); in the data active = inhibition above about 50%
FBW7 activator = human FBW7 E3 ligase activation, primary screen; AlphaScreen FBW7–phospho-cyclin E peptide binding, activator screen; actives 0.13% (n = 650,000); Q969H0; AID 1259310; normalized activity (activation), % at 26.1 µM; in the data active = normalized activity above about 1.9%;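 also: purified mutant Fbw7 with reduced substrate affinity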
GPR151 conf act = confirmation of human GPR151 activators. shares compounds with GPR151 activ. GPR151 PathHunter beta-arrestin cells, luminescence, 90 min; % of EA-reagent control over plate median. activation, % at 11.2 µM. 6,700 tested, under 10 active;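 active = mean percent activation across replicates above the confirmation screen cutoff of 4.91%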
GPR119 counter = counter-screen for GPR151 activators: effect on human GPR119; activation, % at 11.2 µM; GPR119 PathHunter beta-arrestin cells, luminescence, 90 min; 0 = compound-well median, 100 = enzyme-acceptor control; actives 0.3% (n = 6,700); shares compounds with GPR151 activ;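 active = mean percent activation in the counterscreen above 29.09%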;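 also: counterscreen on off-target GPR119 to flag nonselective hits from the GPR151 activator screen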
Each line names hits and unclear results; the compound was inactive in the other large screens (follow-up assays come after a bar, where shown). A selection: hits, their analogues and other compounds. The true share with any hit is near 3.5%.

COc1ccc(/C=N\Nc2cc(C)nc(-c3ccccc3O)n2)c(OC)c1	none
CCOC(=O)Nc1ccc(I)cc1	none
CCOc1ccc(/C(O)=C2/C(=O)C(=O)N(Cc3cccnc3)C2c2ccc(C)cc2)cc1C (configuration not stated)	none
CCN(CC)S(=O)(=O)c1ccc(NC(=O)CCc2ccccc2)cc1	none
CC(C)[C@H](NC(=O)c1ccc(F)cc1)C(=O)OCC(=O)Nc1ccc(C#N)cc1	GPR151 activ 7.4 | GPR151 conf act inactive | GPR119 counter inactive
O=[N+]([O-])c1ccccc1OCCCOc1ccccc1[N+](=O)[O-]	none
c1ccc(N2CCCCC2)c(Nc2nc3ccccc3n3nnnc23)c1	GPR151 activ 6.0 | GPR151 conf act inactive | GPR119 counter inactive
CC1CN(c2ncnc(N)c2[N+](=O)[O-])CC(C)O1 (configuration not stated)	none
CCC(CC)NC(=O)COC(=O)c1cc(OC)c(OC)cc1[N+](=O)[O-]	GPR151 activ 5.0 | GPR151 conf act inactive | GPR119 counter inactive
CCCc1ccc(-c2ccc(C(=O)Nc3ccc(C)cc3)cc2)nc1	GPR151 activ 7.1 | GPR151 conf act inactive | GPR119 counter inactive
Cn1c(SCC(N)=O)nnc1-c1cnccn1	none
CCCN1C(=O)c2ccc(C(=O)Nc3ccc(Br)cc3C(=O)O)cc2C1=O	none
COC(=O)c1cnc(Nc2ccc(Br)cc2C)c2ccccc12	none
COCc1nnc(NC(=O)C2CCCCC2)s1	GPR151 activ 6.4 | GPR151 conf act inactive | GPR119 counter inactive
C=C(C)c1cccc(C(C)(C)NC(=O)Nc2ccccc2F)c1	GPR151 activ 9.5 | GPR151 conf act inactive | GPR119 counter inactive
O=C(NC1CC1)c1cccc(Nc2ccc(-n3ccnc3)cc2)c1	GPR151 activ 6.2 | GPR151 conf act inactive | GPR119 counter inactive
COc1cc(CN2CCc3nncn3CC2)cc2c1OCO2	none
C=CCc1cc(OC)ccc1OCCN1CCCCC1	none
O=C(O)c1ccc(-n2c(-c3ccccc3)nc3ccccc3c2=O)cc1	none
CC(=O)NC(NC(=O)c1ccc(Cl)cc1)C(Cl)Cl (configuration not stated)	GPR151 activ 6.9 | GPR151 conf act inactive | GPR119 counter inactive
C=CCc1cccc(/C=C/C(=O)c2c(O)cc(C)oc2=O)c1O	GPR151 activ 5.9 | GPR151 conf act inactive | GPR119 counter inactive
Cc1ccc(OCCn2cncn2)c([N+](=O)[O-])c1	none
O=c1oc2ccc(Br)cc2cc1-c1csc(-c2ccc(Cl)cc2)n1	none
CCc1c(C(=O)c2ccc(Cl)cc2)oc2ccc3c(C)cc(=O)oc3c12	none
O=C(O)c1ccc(-c2nc3ccccc3s2)s1	none
COc1ccc(C(=O)N(Cc2cccs2)C2CC(C)(C)NC(C)(C)C2)cc1	GPR151 activ 7.4 | GPR151 conf act inactive | GPR119 counter inactive
NS(=O)(=O)c1ccc(NC(=S)NCCN2CCCCC2)cc1	GPR151 activ 6.3 | GPR151 conf act inactive | GPR119 counter inactive
Cc1ccc(NC(=O)c2cc3c(=O)n4ccccc4nc3n2C)cc1F	GPR151 activ 5.6 | GPR151 conf act inactive | GPR119 counter inactive
O=C(CSc1nc2ccccc2c(=O)n1CCC1=CCCCC1)NCCc1ccccc1	GPR151 activ 6.4 | GPR151 conf act inactive | GPR119 counter inactive
COc1ccc(OC)c(NC(=O)CC2C(=O)NCCN2C(=O)C(F)(F)F)c1 (configuration not stated)	GPR151 activ 7.0 | GPR151 conf act inactive | GPR119 counter inactive
Cc1ccc(OCC(=O)N(C)C2CCCCC2)cc1C	GPR151 activ 5.0 | GPR151 conf act inactive | GPR119 counter inactive
CCNC(=S)NCCc1ccc(Cl)cc1	GPR151 activ 5.5 | GPR151 conf act inactive | GPR119 counter inactive
COc1ccc(C(=O)NCC(=O)OCc2ccc([N+](=O)[O-])cc2)cc1	GPR151 activ 8.1 | GPR151 conf act inactive | GPR119 counter inactive
CCC(=O)N1c2ccccc2-c2nnc(SC)nc2OC1c1ccc(OC)cc1 (configuration not stated)	GPR151 activ 5.6 | GPR151 conf act inactive | GPR119 counter inactive
COc1ccccc1N1C(=O)/C(=C2/C(=O)N(C(C)=O)c3ccccc32)SC1=S	GPR151 activ 6.5 | GPR151 conf act inactive | GPR119 counter inactive
O=S(=O)(NN=C1CCCCC1)c1ccccc1	none
N#Cc1ccc(/C=C2/SC(N)=NC2=O)cc1	none
COC(=O)C1=C(C)NC(=O)CC1c1cccc(Oc2ccccc2)c1 (configuration not stated)	GPR151 activ 8.3 | GPR151 conf act inactive | GPR119 counter inactive
COC(=O)C1=C(C)NC(C)=C(C(=O)OC)C1c1ccc(OC)c(OC)c1	none
COc1cccc2c1C(=O)c1c(O)c3c(c(O)c1C2=O)C[C@@](O)(C(C)=O)C[C@@H]3OC1CC(N)C(O)C(C)O1 (some centres not stated)	none (no result: TEAD-YAP block)
Nc1nc(NC(=O)C(Cl)(Cl)Cl)nn1-c1ccccc1	GPR151 activ 7.0 | GPR151 conf act inactive | GPR119 counter inactive
C=CCN(CC=C)CCOc1ccccc1C(=O)OC	none
C/C(=N\NC(=O)CNc1ccccc1Cl)C(C)(C)C	GPR151 activ 5.9 | GPR151 conf act inactive | GPR119 counter inactive
Cc1nc(Cl)c(C(=O)NCc2ccccc2)c(C)c1Cl	none
COc1ccc(-c2cc(C(F)(F)F)n3nc(C(=O)Nc4ccccc4C(F)(F)F)c(Cl)c3n2)cc1OC	GPR151 activ 6.0 | GPR151 conf act inactive | GPR119 counter inactive
COc1ccc(Cc2cc(C(=O)NCCN3CCNC3=O)on2)cc1	none
Cc1cc(C)cc(NC(=O)Nc2nnc(N3CCCCC3)s2)c1	none
CCOCCOC(=O)C(C)Oc1ccc2c(=O)c(Oc3cc(C)cc(C)c3)c(C(F)(F)F)oc2c1 (configuration not stated)	none
CSc1cccc(NC(=O)N2CCN(c3ccc(C)nn3)CC2)c1	GPR151 activ 5.6 | GPR151 conf act inactive | GPR119 counter inactive
COCCCn1c(SCC(=O)N2CCOCC2)nnc1-c1ccncc1	none
COc1ccc(C(=O)N/N=C(\C)c2ccc(OC)c(Br)c2)cc1	GPR151 activ 6.3 | GPR151 conf act inactive | GPR119 counter inactive
